# Test results from PubChem BioAssay (NCATS).
# Assay: qHTS profiling of the MIPE4 collection as inhibitors of Plasmodium falciparum (DD2) proliferation (AID 743345)
# Settings: P. falciparum Dd2 in erythrocytes, SYBR Green DNA, 72 h; at 28.5 µM (top of the series) unless noted
# Procedure, shortened: (§1)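 Parasite DNA was quantified by SYBR Green I fluorescence (ex 485, em 535 nm) after overnight lysis in saponin/Triton buffer at room temperature. Cultures at 0.3% parasitemia and 2.5% hematocrit were first exposed to compound for 72 h at 37 C; signals were normalised to artemisinin (0.29 uM) and vehicle wells.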
row,Structure (SMILES),"parasite growth remaining, % of DMSO control (lower = more inhibition)"
1,Cc1c(C(=O)c2cccc3ccccc23)c2cccc3c2n1[C@H](CN1CCOCC1)CO3,47.9%
2,CCCCCC[C@H]1C(=O)O[C@H](C)[C@H](NC(=O)c2cccc(NC=O)c2O)C(=O)O[C@@H](C)[C@@H]1OC(=O)CC(C)C,17.3%
3,CC[C@@H](C(N)=O)N1CCCC1=O,90.5%
4,CC[C@@]1(O)C(=O)OCc2c1cc1n(c2=O)Cc2cc3ccccc3nc2-1,12.9%
5,CN(C)[C@@H]1C(=O)C(C(N)=O)=C(O)[C@@]2(O)C(=O)C3=C(O)c4c(O)cccc4[C@@](C)(O)[C@H]3[C@H](O)[C@@H]12,45.1%
6,CN(C)NC(=O)CCC(=O)O,101%
7,CC1=NN=C(c2ccc(N)cc2)c2cc3c(cc2C1)OCO3,108%
8,CC(C)(O)C(=O)Nc1ccc([N+](=O)[O-])c(C(F)(F)F)c1,97.4%
9,Oc1ccc2c3c1O[C@H]1c4[nH]c5c(c4C[C@@]4(O)[C@@H](C2)N(CC2CC2)CC[C@]314)C[C@@]1(O)[C@H]2Cc3ccc(O)c4c3[C@@]1(CCN2CC1CC1)[C@H]5O4,25.9%
10,NC1CC1c1ccccc1 (stereo not given),17.6%
11,COc1ccc2c(c[n+](C)c3c4cc5c(cc4ccc23)OCO5)c1OC,74.8%

# Assay: qHTS profiling of the MIPE4 collection as inhibitors of Plasmodium falciparum (DD2) proliferation (Rep 2) (AID 743346)
# Settings: P. falciparum Dd2 in erythrocytes, SYBR Green DNA, 72 h; at 28.5 µM (top of the series)
# Procedure, shortened: as §1
row,Structure (SMILES),"parasite growth, % of control (lower = inhibition)"
1,Cc1c(C(=O)c2cccc3ccccc23)c2cccc3c2n1[C@H](CN1CCOCC1)CO3,48.7%
2,CCCCCC[C@H]1C(=O)O[C@H](C)[C@H](NC(=O)c2cccc(NC=O)c2O)C(=O)O[C@@H](C)[C@@H]1OC(=O)CC(C)C,14.5%
3,O=C(N[C@H]1CN2CCC1CC2)c1ccc(Cl)cc1,31.9%
4,CC[C@@H](C(N)=O)N1CCCC1=O,46.9%
5,CC[C@@]1(O)C(=O)OCc2c1cc1n(c2=O)Cc2cc3ccccc3nc2-1,19.3%
6,CN(C)[C@@H]1C(=O)C(C(N)=O)=C(O)[C@@]2(O)C(=O)C3=C(O)c4c(O)cccc4[C@@](C)(O)[C@H]3[C@H](O)[C@@H]12,32%
7,CN(C)NC(=O)CCC(=O)O,141%
8,COC(=O)[C@@H](N)CCCN=C(N)N[N+](=O)[O-],82%
9,CC1=NN=C(c2ccc(N)cc2)c2cc3c(cc2C1)OCO3,93%
10,CC(C)(O)C(=O)Nc1ccc([N+](=O)[O-])c(C(F)(F)F)c1,70.6%
11,c1ccc(CCCN2CCN(CCOC(c3ccccc3)c3ccccc3)CC2)cc1,18.7%
12,Oc1ccc2c3c1O[C@H]1c4[nH]c5c(c4C[C@@]4(O)[C@@H](C2)N(CC2CC2)CC[C@]314)C[C@@]1(O)[C@H]2Cc3ccc(O)c4c3[C@@]1(CCN2CC1CC1)[C@H]5O4,13%
13,NC1CC1c1ccccc1 (stereo not given),105%
14,COc1ccc2c(c[n+](C)c3c4cc5c(cc4ccc23)OCO5)c1OC,99%
